# Source: PubChem BioAssay
# GSTO1 counter – GSTO1 inhibition, counter-screen for RBBP9 inhibitors; recombinant GSTO1, activity-based probe fluorescence polarization; inhibition, % at 5.96 µM; actives 1.1% (n = 300,000);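 active = inhibition above the campaign mean inhibition plus 3 SD, cut at about 35% in these data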;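 note: 0% = GSTO1-1 with DMSO and 100% = wells lacking GSTO1-1 enzyme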
# pPAFAH FP inh – pPAFAH (human) enzyme inhibition; Q13093; recombinant pPAFAH, FP-rhodamine probe fluorescence polarization; inhibition, % at 3.39 µM; actives 1.5% (n = 330,000);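 active = inhibition above the mean inhibition across the screen plus 3 SD, cut at about 25% in these data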;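 note: inhibitors block binding of the rhodamine activity-based probe so polarization drops; 0% = enzyme with DMSO and 100% = wells lacking pPAFAH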
# PME-1 inh – PME-1 (human) inhibition | AID 2130 | recombinant PME-1, FP-Rh probe fluorescence polarization | actives 0.53% (n = 320,000) | inhibition, % at 5.9 µM;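 active = inhibition above the campaign mean of all compounds plus 3 SD, cut at about 26% in these data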;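 note: competitive labeling of PME-1 active site by serine hydrolase directed probe; 0% = PME-1 with DMSO and 100% = wells lacking PME-1 enzyme; inhibitors block probe labeling so polarization falls and inhibition rises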
# Target sequence (Q9Y570 whole entry, looked up): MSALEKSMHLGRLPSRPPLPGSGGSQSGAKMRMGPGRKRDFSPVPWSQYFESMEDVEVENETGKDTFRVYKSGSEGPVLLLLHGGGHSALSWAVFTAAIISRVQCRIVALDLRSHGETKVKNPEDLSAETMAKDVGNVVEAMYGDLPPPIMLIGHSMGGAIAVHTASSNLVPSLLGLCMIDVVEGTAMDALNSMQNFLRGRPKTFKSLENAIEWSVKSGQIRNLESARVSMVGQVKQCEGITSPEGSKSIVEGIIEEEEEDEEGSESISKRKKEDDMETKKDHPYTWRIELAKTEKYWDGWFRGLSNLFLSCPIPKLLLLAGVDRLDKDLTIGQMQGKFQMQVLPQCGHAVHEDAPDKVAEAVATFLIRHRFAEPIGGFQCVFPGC
# Fam108B inh – Fam108B inhibition, counter-screen for RBBP9 inhibitors; AID 1947; recombinant Fam108B, FP-Rh probe fluorescence polarization; actives 0.33% (n = 300,000); inhibition, % at 9.51 µM;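 active = inhibition above the screen mean inhibition plus 3 SD, computed separately per campaign, cut at about 18% in these data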;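 note: inhibitors lower polarization as less probe binds the enzyme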
# PAD4 FP inh – PAD4 (human) enzyme inhibition. Q9UM07. recombinant PAD4, RCA probe fluorescence polarization. inhibition, % at 6.36 µM. actives 0.41% (n = 330,000);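 active = percent inhibition above a cutoff equal to the mean of all tested compounds plus 3 SD, cut at about 15% in these data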;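 note: 0% = PAD4 with RCA probe and DMSO and 100% = probe without PAD4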
# PAD4 confirm – confirmation of human PAD4 inhibitors. shares compounds with PAD4 FP inh. recombinant PAD4, RCA probe fluorescence polarization. inhibition, % at 6.36 µM. actives 28% (n = 1,200). AID 488796;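 active = mean inhibition across replicates above the hit cutoff set by the earlier primary screen, cut at about 15% in these data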;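 note: inhibitors block active-site labeling by the probe so polarization falls; 0% = PAD4 with probe and DMSO and 100% = probe without PAD4 enzyme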
# * = called active by the depositor; · = not tested or not shown; ! = not confirmed by another sample. Shown are actives, neighbours in structure and some others; about 2.3% of the full set was active somewhere.
SMILES,GSTO1 counter,pPAFAH FP inh,PME-1 inh,Fam108B inh,PAD4 FP inh,PAD4 confirm
CCOc1ccc(N)c(SSc2cc(OCC)ccc2N)c1,23,4,-9,-3,26*,31*
CC(C)N(C)NC(=S)Nc1ccccc1,6,3,-10,2,-3,·
COc1ccc2c(c1)oc(=O)c1ccccc12,10,10,-4,-1,15*,23*
O=S(=O)(NC1=NCCCCC1)c1ccc2sc(NS(=O)(=O)c3ccc4ccccc4c3)nc2c1,-42,11,-5,-2,30*,22*
CN(C)c1ccc(N2C(=O)CC(Nc3ccc(N4CCOCC4)cc3)C2=O)cc1 (stereo unspecified),3,7,-5,3,-5,·
Nn1cnnc1N/N=C/c1ccccc1C(F)(F)F,2,4,0,-2,39*,7
COc1ccc2ccccc2c1/C=N/Nc1cccc(C(=O)O)c1,15,13,14,8,21*,2
Cc1nnc(N/N=C/c2ccc(Br)cc2)n1N,8,1,-2,-1,36*,10
Cc1ccc(S(=O)(=O)NC(Cc2ccccc2)C(=O)NN)cc1 (stereo unspecified),6,-8,-10,1,2,·
CCOCCCN(C(=O)c1snc(C(N)=O)c1N)C(C(=O)NCCC(C)C)c1ccc(Cl)cc1 (stereo unspecified),7,4,-2,2,-2,·
O=S(=O)(c1ccc(F)cc1)N1CCN(C(=S)NCC2CCCO2)CC1 (stereo unspecified),6,-5,-7,-1,-2,·
Oc1ccc(NC(=S)Nc2ccccc2)cc1,8,13,0,-2,21*!,2
Nc1c(Cl)c(Cl)nc(C(=O)OCC(=O)N2CCCC2=O)c1Cl,4,2,3,3,-1,·
CCOc1ccc2[nH]c(SCC(=O)OC)c([N+](=O)[O-])c2c1,8,-3,2,-1,35*,38*
CCCCc1ccc(-c2c(C#N)c(N)nc3c2CCCC3)s1,5,8,0,-2,36*,1
Cc1cc(C(=O)CSc2nc(N)cc(N)n2)c(C)n1C1CC1,18,9,-5,0,16*,8
COc1ccc(OC)c(NC(=O)COC(=O)C2CCCCC2)c1,·,11,·,·,-2,·
COC(=O)C(F)(Sc1c(C)n(C)n(-c2ccccc2)c1=O)C(F)(F)F (stereo unspecified),2,4,1,0,48*,34*
Cc1c([N+](=O)[O-])cnc(Sc2ccccc2)c1[N+](=O)[O-],13,7,-5,7,26*,14
O=C(Nc1ccc(C(=O)N2CCC(N3CCOCC3)CC2)cc1)c1ccc(Br)o1,-2,-6,2,3,4,·
NC(=O)C1CCN(C(=O)c2ccccc2SCC(=O)NCC2CCCCC2)CC1,-3,-3,3,4,0,·
COCCCNc1nc2ccccc2nc1NS(=O)(=O)c1cccs1,-4,0,2,-2,16*,-11
Cc1cc(Cl)ccc1OCC(=O)Nc1cccc(S(=O)(=O)N2CCCC2)c1,·,2,-17,·,0,·
C=CCC(CC=C)(NC(=O)c1ccccc1C)c1ccccc1,12,-4,1,-1,17*,8
